From PubChem
Sampled rows, rich in hits. Any-hit rate of the full collection: about 28%.
CYP2C9 act: human CYP2C9 activators, primary screen, biochemical, luminescence. Cytochrome P450 2C9 (Homo sapiens), P11712. recombinant CYP2C9, luciferin-H conversion; active compounds read high; factor 1 = untreated enzyme, 0 = blocked. activation factor at 5 µM. 1.4% of 96,000 active. AID 1024, 2008;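 active means activation factor of 2 or more for CYP2C9 at a 5 µM dose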
CYP2C9 inh: blockers of cytochrome P450 2C9 activity – biochemical, luminescence, ADME assay, primary screen; 20% of 96,000 active; CYP2C9 Supersomes, luciferin-H conversion; inhibition, % at 5 µM; AID 777, 2007; P11712;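 active means blocking of liver enzyme CYP2C9 beyond about 50% at 5 µM, limit read from the data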
Mac1 fbg enh: enhancers of CD11b/CD18 adhesion to fibrinogen, primary screen, K562 cells, luminescence; activation, % at 10 µM; ATPlite luminescence; 0.07% of 93,000 active;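 active means 10 µM primary screen giving 50% or more activity, confirmed by 40% or more on retest at that dose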
Mac1 fbg inh: inhibitors of CD11b/CD18 adhesion to fibrinogen, primary screen, K562 cells, luminescence. ATPlite luminescence; Mn2+ added to activate the integrin. AID 1497, 2009. 0.54% of 93,000 active. Integrin beta-2 (Homo sapiens) + Integrin alpha-M (Homo sapiens), P05107+P11215. inhibition, % at 10 µM;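 active means primary inhibition of 50% or more at 10 µM, then 40% or more on retest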
CYP2C19 inhib: blockers of cytochrome P450 2C19 activity – biochemical, luminescence, ADME assay, primary screen | P33261 | CYP2C19 Supersomes, luciferin-H EGE luminescence, 30 min | inhibition, % at 5 µM | 21% of 96,000 active | AID 778, 2007;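 active means CYP2C19 inhibition above a set limit at 5 µM in the primary screen, cut at about 50% in these data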
Target sequence (P33261 whole entry, looked up): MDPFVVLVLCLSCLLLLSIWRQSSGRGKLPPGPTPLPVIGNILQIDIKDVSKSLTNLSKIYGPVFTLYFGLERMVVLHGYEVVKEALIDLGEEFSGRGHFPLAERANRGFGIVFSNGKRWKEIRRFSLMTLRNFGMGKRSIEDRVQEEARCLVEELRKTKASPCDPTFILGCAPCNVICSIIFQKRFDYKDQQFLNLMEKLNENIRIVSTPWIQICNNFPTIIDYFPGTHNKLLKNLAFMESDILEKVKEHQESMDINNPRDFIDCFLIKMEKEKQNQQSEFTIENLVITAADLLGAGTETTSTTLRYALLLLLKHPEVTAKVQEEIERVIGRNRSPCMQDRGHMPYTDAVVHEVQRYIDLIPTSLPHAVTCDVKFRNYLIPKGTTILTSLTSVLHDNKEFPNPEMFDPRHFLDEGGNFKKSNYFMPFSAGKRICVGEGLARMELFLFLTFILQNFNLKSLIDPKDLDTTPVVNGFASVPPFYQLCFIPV
CYP2C19 act: human CYP2C19 activators, primary screen, biochemical, luminescence; Cytochrome P450 2C19 (Homo sapiens), P33261; recombinant CYP2C19, luciferin-H EGE luminescence; active compounds read high; 0 = fully inhibited enzyme, 1 = untreated enzyme; activation factor at 5 µM; 96,000 tested, under 10 active; AID 1025, 2008;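 active means activation factor of at least 2 at 5 µM in the primary screen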
Each line names hits and unclear results; the compound was inactive in the other large screens.

COC(=O)C(C)Sc1snnc1-c1ccccc1 (configuration not stated)	CYP2C9 inh 64, CYP2C19 inhib 92
Cc1onc(-c2ccccc2)c1C(=O)N1CCN(CCc2ccccc2)CC1	none
O=C(CSc1nccc2ccccc12)N1CCN(c2ccccn2)CC1	CYP2C19 inhib 66.3
COc1ccc(-n2c(SCCC(=O)O)nnc2-c2ccncc2)cc1	none
Cc1ccc(NC(=S)Nc2ccc(Br)cc2)cc1	CYP2C19 inhib 89 (no result: Mac1 fbg enh, Mac1 fbg inh)
Cc1ccc(-c2nc(-c3ccccn3)no2)cc1	CYP2C9 inh 58.0, Mac1 fbg inh 91.1, CYP2C19 inhib 87.4
CC(CN1CCOCC1)OC(=O)c1ccccc1Br (configuration not stated)	CYP2C19 inhib 76
CCn1c(O)c(N=NC(=O)CNC(=O)/C=C/c2ccco2)c2ccccc21	CYP2C9 inh 64.7, CYP2C19 inhib 50.5
CCOC(=O)Cc1csc(NC(NC(=O)CC)(C(F)(F)F)C(F)(F)F)n1	none
O=C(Cn1nnc(-c2ccc(Cl)cc2)n1)NCC1CCCCC1	none
CC1CC(C)CN(C(=O)c2ccc3c(c2)N(Cc2ccccc2)CCS3)C1 (configuration not stated)	none
Cc1ccc(NS(=O)(=O)c2ccc(Cl)c(C(=O)O)c2)cc1S(=O)(=O)N1CCOCC1	none (no result: CYP2C9 act, CYP2C9 inh, CYP2C19 inhib, CYP2C19 act)
CC(C)c1ccc(NC(=O)C2CC(=O)N=C(N)S2)cc1 (configuration not stated)	none
Cc1cc(NC(=O)C(C)Oc2ccc(Cl)cc2Cl)n(-c2ccccc2)n1 (configuration not stated)	CYP2C9 inh 63, CYP2C19 inhib 75
CN1CCN(C(c2cccc(C(F)(F)F)c2)c2nnnn2C(C)(C)C)CC1 (configuration not stated)	none
COc1cc(NC(=O)CCc2ccccc2)c(C(=O)O)cc1OC	none
O=C(OCn1ncc(Cl)c(Cl)c1=O)c1cccc(C(F)(F)F)c1	CYP2C19 inhib 65.6 (no result: Mac1 fbg enh, Mac1 fbg inh)
COC(=O)c1c(C)[nH]c(C)c1-c1ccccc1Cl	CYP2C19 inhib 60.9
O=C(O)CCn1cc(/C=C/C(=O)c2ccc(Cl)cc2)c(-c2ccc(Br)cc2)n1	none (no result: CYP2C9 act, CYP2C9 inh, CYP2C19 inhib, CYP2C19 act)
Cc1cc2oc(=O)cc(CN3CCN(Cc4ccccc4)CC3)c2cc1Cl	none (no result: Mac1 fbg enh, Mac1 fbg inh)
COc1cc(C(=O)O/N=C2/C=C(C)C(=O)C=C2C)cc(OC)c1OC	none (no result: CYP2C9 act, CYP2C9 inh, CYP2C19 inhib, CYP2C19 act)
COc1ccc(/C=N\NC(=O)C2=NNC(=O)C2C)cc1 (configuration not stated)	none (no result: Mac1 fbg enh, Mac1 fbg inh)
Clc1cccc(-c2nc(-c3ccccn3)no2)c1	CYP2C19 inhib 51.4
O=C(OCCNc1ncc(C(F)(F)F)cc1Cl)c1ccc(S(=O)(=O)N2CCOCC2)cc1	CYP2C19 inhib 69.1
COc1ccc(S(=O)(=O)Nc2cccc(C)n2)c2ccccc12	CYP2C19 inhib 67
CCCn1nc(C(=O)OCC(=O)Nc2ncc(Cl)c(C)c2Cl)c2ccccc2c1=O	none (no result: CYP2C9 act, CYP2C9 inh, CYP2C19 inhib, CYP2C19 act)
Cn1nc(-c2ccc(OCC(=O)Nc3ccccc3)cc2)c2ccccc2c1=O	CYP2C9 inh 67.9, CYP2C19 inhib 81.4
O=[N+]([O-])c1ccc(COc2ccc(-c3[nH]ncc3-c3ccc(Cl)cc3)c(O)c2)cc1	none (no result: CYP2C9 act, CYP2C9 inh, CYP2C19 inhib, CYP2C19 act)
Cc1ccc(CSCC(Nc2ccc(C(=O)O)cc2[N+](=O)[O-])C(=O)O)cc1 (configuration not stated)	CYP2C9 inh 93.8
Cc1cccc(C(=O)NCCc2csc(C)n2)c1	none
S=C(NCCCc1ccccc1)Nc1ccc(Cl)cc1	none (no result: CYP2C9 act, CYP2C9 inh, CYP2C19 inhib, CYP2C19 act)
CCOC(=O)N1CCN(C(=O)CN(c2ccc(Oc3ccccc3)cc2)S(C)(=O)=O)CC1	CYP2C9 inh 85.6, CYP2C19 inhib 70.3
Cc1ccccc1NC(=O)Cn1cnc2c(oc3ccccc32)c1=O	CYP2C9 inh 59.0, CYP2C19 inhib 63.8
COCCNC(=O)Cn1nc(C(F)(F)F)c(Br)c1C	CYP2C9 inh 52.2 (no result: Mac1 fbg enh, Mac1 fbg inh)
O=C(Cc1ccc(Br)cc1)N1CCN(c2ccc(F)cc2)CC1	CYP2C9 inh 76, CYP2C19 inhib 97
COc1ccc(C2CC(C(F)(F)F)n3nc(CO)c(Cl)c3N2)cc1OC (configuration not stated)	CYP2C9 inh 98, CYP2C19 inhib 77
Cc1cc(=O)[nH]c(SCC(=O)c2ccc(C(C)C)cc2)n1	none
Cc1cccc(NC(=O)C2(c3ccc([N+](=O)[O-])cc3)CCCC2)c1	CYP2C19 inhib 78 (no result: Mac1 fbg enh, Mac1 fbg inh)
O=C(CNC1=NCCC1)c1ccc(Cl)cc1	none (no result: CYP2C9 act, CYP2C9 inh, CYP2C19 inhib, CYP2C19 act)
Cc1cc(S(=O)(=O)N2CCCC2)ccc1OCC(=O)NCc1ccco1	CYP2C9 inh 50
O=C(Nc1ncc(Br)s1)C(Cc1ccccc1)n1cccc1 (configuration not stated)	CYP2C9 inh 97, Mac1 fbg inh 79, CYP2C19 inhib 88
CCN(CC)C(=O)N1CCC(NC(=O)Cc2ccccc2)CC1	none
COc1cc(OC)cc(C(=O)N2CCN(c3ncccn3)CC2)c1	none
CSc1n[nH]c(NCc2ccccc2)n1	none
O=C(NCCCCNC(=O)c1cccnc1)c1cccnc1	none
CCn1c(SCC(=O)NCC(=O)Nc2ccc(F)cc2)nnc1-c1ccncc1	none
Cc1nnc(SCCn2c(N3CCN(Cc4ccccc4)CC3)nc3c2c(=O)[nH]c(=O)n3C)s1	CYP2C9 inh 59, CYP2C19 inhib 71
Cn1c(=O)c2c(nc(NCCc3ccccc3)n2Cc2ccc(F)cc2)n(C)c1=O	none
Cc1c(Cl)cccc1NC(=O)c1cc(-c2ccccc2O)n[nH]1	CYP2C9 act 2.7
COc1cc(C#N)ccc1OCC(=O)c1ccc2c(c1)OCCO2	CYP2C19 inhib 62.0
CCOc1cccc(-c2nnc3sc(C4CCCCC4)nn23)c1	CYP2C19 inhib 94
COC(=O)CNC(=O)COC(=O)c1cc(F)c(F)cc1Cl	none
CCN(c1ccc(C)c(C)c1)S(=O)(=O)c1c(C)[nH]c(=O)[nH]c1=O	none
Cc1cc(C)n(CC(O)Cn2c3ccc(Cl)cc3c3cc(Cl)ccc32)c(=O)n1 (configuration not stated)	CYP2C9 inh 94.7, CYP2C19 inhib 57.8
O=C(Nc1cc(C(F)(F)F)ccc1N1CCOCC1)c1ccc2ccccc2n1	CYP2C9 inh 60
Cc1nccn1S(=O)(=O)c1ccc(Br)cc1Br	CYP2C19 inhib 66.3
CCN(CCNC(=O)CC1Oc2ccccc2NC1=O)c1ccccc1 (configuration not stated)	CYP2C19 inhib 61
COc1ccccc1CNn1c(-c2cccc(C)c2)nc2ccccc2c1=O	CYP2C9 inh 86, CYP2C19 inhib 97
Cc1ccccc1-c1noc(-c2ccc(O)cc2)n1	Mac1 fbg inh 74, CYP2C19 inhib 59
Cc1nc2ccccc2n1/C(=N\S(=O)(=O)c1ccccc1)c1ccccc1	none (no result: CYP2C9 act, CYP2C9 inh, CYP2C19 inhib, CYP2C19 act)
FC(F)(F)c1cnc(Oc2ccc(-c3nnco3)cc2)c(Cl)c1	none
Cc1nc2ccccc2nc1OCC(=O)NCc1ccc2c(c1)OCO2	CYP2C19 inhib 51
Cn1c(=O)[nH]c(=O)c2c1nc(N(CCO)Cc1ccccc1)n2CCCc1ccccc1	CYP2C9 inh 65
CCN(CC)S(=O)(=O)c1cccc(C(=O)Nc2ccc(C#N)cc2)c1	none
